Screening data as filed in PubChem.
Only a selection was taken, and hits are over-represented in it overall.
ALOX12 inh = blocks human arachidonate 12S-lipoxygenase; purified 12hLO, xylenol orange hydroperoxide absorbance; Potency, µM (titrated, usually from 108 µM), inactives show at the top dose activity change, negative = inhibition, hits mostly inhibitors; hit rate 1.1% among 580,000; AID 1671190; note: % is set by controls: 0 for no effect and ±100 for the full control effect
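Purified human 12hLO (150 nM final) in 25 mM Hepes, 0.01% Triton X-100, pH 7.0 was preincubated 15 min at room temperature with compound. Then 40 uM arachidonic acid was added, 30 min. Hydroperoxide was read by Fe-XO absorbance ratio 573/405 nm.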
G9a block = blocks human histone lysine methyltransferase G9a | Potency, µM (top dose mostly 102 µM), without a hit: at the highest dose activity, negative = inhibition, usual class: inhibitors | G9a H3K9 monomethylation, AlphaScreen, 2 h | AID 504332 | hit rate 8.8% among 350,000 | Q96KQ7; note: % is set by controls: 0 for no effect and ±100 for the full control effect; nearly all actives have a fitted effect of over 75% in size
Target sequence (Q96KQ7 913-1193 limits assumed): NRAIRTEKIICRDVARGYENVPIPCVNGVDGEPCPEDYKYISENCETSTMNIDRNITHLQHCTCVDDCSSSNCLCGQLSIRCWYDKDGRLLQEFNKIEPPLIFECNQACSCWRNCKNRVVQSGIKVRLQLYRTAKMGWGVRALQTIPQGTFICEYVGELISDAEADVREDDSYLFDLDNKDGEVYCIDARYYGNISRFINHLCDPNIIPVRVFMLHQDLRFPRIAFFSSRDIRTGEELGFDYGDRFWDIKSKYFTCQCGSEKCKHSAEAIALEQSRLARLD
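G9a (20 nM) was preincubated 15 min with compound, then reacted 2 h at room temperature with 500 nM biotin-H3K9 peptide and 20 µM SAM. Monomethyl-H3K9 detected by AlphaScreen using anti-H3K9me1 antibody.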
Sfp PPTase inh = blocks B. subtilis Sfp PPTase activity; Q9F4F7; Biochemical Sfp PPTase activity, qHTS; Potency, µM, without a hit: largest response in the series, negative = inhibition, usual class: inhibitors; hit rate 3.5% among 310,000;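 note: the enzyme is Sfp with the accession as filed and its product quenches rhodamine fluorescence; 0% = enzyme reaction without inhibitor and -100% = no enzyme wells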
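With Hepes-Na pH 7.6 buffer containing 10 mM MgCl2, Sfp (15 nM) modified BHQ-2-YbbR (12.5 uM) using rhodamine-CoA (5 uM). Two reads 30 minutes apart at 525/598 nm yielded each well's rate.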
GRP78 ERSR act = ER stress response induction in glioma; AID 602332; hit rate 0.02% among 420,000; U87-MG GRP78 promoter luciferase reporter, 16 h; Potency, µM, for inactives: at the highest dose activation, hits mostly activators; note: series mostly up to about 76 µM; % of control where 0% means no effect; nearly all actives have a fitted effect of over 35% in size
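Stably transfected U87-MG glioma cells carrying a GRP78-based luciferase sensor; 16 h compound incubation. Luminescence end-point read 10 min after Bright-Glo addition at room temperature.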
VDR inhibitor = blocks the human vitamin D receptor; P11473; VDR-SRC2-3 peptide fluorescence polarization, 2 h; Potency, µM, without a hit: max response, negative = inhibition, usual class: inhibitors; hit rate 0.93% among 400,000; AID 504847; note: % is set by controls: 0 for no effect and ±100 for the full control effect
Target sequence (P11473 whole entry, looked up): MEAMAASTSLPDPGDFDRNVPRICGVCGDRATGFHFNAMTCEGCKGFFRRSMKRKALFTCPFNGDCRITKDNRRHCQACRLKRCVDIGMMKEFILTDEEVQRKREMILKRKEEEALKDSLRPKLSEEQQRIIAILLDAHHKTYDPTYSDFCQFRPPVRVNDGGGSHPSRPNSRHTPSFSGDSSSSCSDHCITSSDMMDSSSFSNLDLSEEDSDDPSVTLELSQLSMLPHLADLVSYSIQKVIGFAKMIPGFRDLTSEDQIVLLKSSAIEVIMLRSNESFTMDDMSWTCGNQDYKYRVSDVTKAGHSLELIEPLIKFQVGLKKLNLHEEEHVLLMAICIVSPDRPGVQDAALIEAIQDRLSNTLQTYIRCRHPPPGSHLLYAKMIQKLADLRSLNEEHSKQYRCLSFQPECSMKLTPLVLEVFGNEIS
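Inhibition of the VDR/SRC2-3 peptide interaction is quantified by fluorescence polarization. Compounds (23 nl, pintool) incubate with the reagents for 2 hours at ambient room temperature.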
Numbers without * were called inactive; i = inactive; ? = inconclusive; / = no result shown; [ ] = dose if it differs, or a comment. Calls come from the whole dose curve; as a rule, active = well fitted curve in the direction sought with a large enough effect; inconclusive = small, poorly fitted or top-dose-only effect, or another doubt; inactive = no such curve, though single readings can be large; an effect the other way counts as inactive or inconclusive. Potency is the fitted concentration of half-maximal effect.

SMILES	ALOX12 inh	G9a block	Sfp PPTase inh	GRP78 ERSR act	VDR inhibitor
Cc1ccccc1-n1nc2c(c1NC(=O)c1cccc(F)c1)CS(=O)C2 (configuration not stated)	-11.7%	50.1µM*	5.5%	-1.1%	14.0%
COc1cc(OC)cc(C(=O)NC(=S)N2CCCCCC2)c1	-18.1%	6.0%	8.4%	-1.3%	?
COc1ccc(OC)c(CNC(=O)c2c(-c3ccc(C)cc3)nnc3ccccc23)c1	37.8%	/	/	/	/
CCOC(=O)C1=C(Nc2ccccc2)OCC1=O	0.0%	2.0%[59 µM]	-4.5%	-2.7%	7.8%
Cc1ccc2c(CC(=O)N(Cc3ccc(N(C)C)cc3)Cc3ccco3)coc2c1C	0.4%	8.91µM*	/	-3.9%	8.0%
CC(C)C[C@@H]1NC(=O)[C@H](CO)NC(=O)c2cc([N+](=O)[O-])cc(I)c2OCC[C@@H](C(N)=O)NC1=O	/	39.8µM*	32.5%	-7.4%	-20.5%
CCOC(=O)c1[nH]c2cc(OC)c(OC)cc2c1N	?	3.16µM*	44.7µM*	-2.5%	4.0%
Cc1nc2ccccc2c(C)c1C(=O)c1ccc(Cl)cc1	7.94µM*	/	/	/	/
O=C(Cc1cccs1)NNC(=S)NCc1ccco1	i	50.1µM*	7.0%	-3.3%	-4.5%
CC(C)c1ccc(/C=N/NC(=O)c2ccccc2)cc1	11.8%	/	/	/	/
Cc1snnc1C(=O)NC(=S)Nc1ccccc1	?	?	39.8µM*	-2.3%	-4.7%
Cn1c(=S)c2[nH]c(SCc3cccnc3)nc2n(C)c1=O	3.16µM*	/	/	-3.3%	-16.9%
C/C(=N/NC(=O)c1sc(NS(=O)(=O)c2ccccc2)nc1C)c1sc(N)nc1C	?	50.1µM*	1.7%	-1.9%	-2.2%
CCCCC(=O)Nc1ncc(S(=O)(=O)c2ccc([N+](=O)[O-])cc2)s1	0.0%	/	-1.6%	-2.3%	-10.1%
COc1ccc(CNCc2cn(-c3cccc(F)c3)nc2-c2ccc(C)o2)cc1	44.7µM*	44.7µM*	?	-13.6%	7.0%
CCCC1(C)C(C#N)C(=O)NC(=O)C1C#N (configuration not stated)	-0.9%	/	/	-1.1%	0.0%
O=C(CCl)N(Cc1cc(=O)[nH]c2ccccc12)c1ccccc1	?	39.8µM*	-25.0%	-12.7%	-17.2%
CN(C)c1ccc(C=Nc2ccc(F)cc2)cc1	68.6%	/	/	/	/
O=C1c2ccccc2NC(c2ccc(Cl)cc2Cl)N1O (configuration not stated)	10µM*	21.8%[59 µM]	2.1%	-1.6%	18.5%
CCOc1ccc(/C=C/c2nc(C#N)c(NCc3ccc(F)cc3)o2)cc1	0.1%	/	/	/	/
CSc1nsc(/C=C/Nc2cccc(Cl)c2)c1C#N	?	10µM*	-1.2%	3.3%	7.0%
CC(C)C[C@H]1COc2cc(NCCCN3CCOCC3)ccc2S(=O)(=O)N1	-64.6%	/	/	/	/
O=C(CSC(=S)N1CCCC1)c1cc(Br)cc(Br)c1O	14.1µM*	20µM*	-102.5%	9.1%	-20.2%
CCc1cc2c(nc1CC)CCN(CC/C(C)=N/OC[C@@H](C)[C@H](OCc1ccccc1)C(C)C)C2	/	/	20.7%	-5.1%	/
COc1ccccc1CCNC(=O)c1sc(NC(C)C)nc1C	14.7%	/	/	/	/
SMILES	ALOX12 inh	G9a block	Sfp PPTase inh	GRP78 ERSR act	VDR inhibitor
Cc1ccc(C2CC2c2n[nH]c(=S)n2-c2cccc(C)c2)cc1 (configuration not stated)	?	14.1µM*	-16.4%	-3.0%	-14.4%
CC(NC(=O)c1ccccc1)c1nc2ccccc2n1Cc1ccc(Cl)cc1 (configuration not stated)	-20.5%	0.5%[59 µM]	/	-2.6%	7.2%
COC(C(=O)N/N=C(\C)CC(=O)Nc1ccc(N(C)C)cc1)c1ccccc1 (configuration not stated)	19.0%	15.8µM*	-11.6%	-1.4%	-5.9%
COC(=O)C(Cc1cncn1COCc1ccccc1)NC(=O)OC(C)(C)C (configuration not stated)	0.0%	28.2µM*	-20.7%	-0.8%	3.2%
Cc1ccc(S(=O)(=O)NC2=C(N3CCN(Cc4ccccc4)CC3)C(=O)c3ccccc3C2=O)cc1	?	7.08µM*	4.3%	-1.8%	-6.0%
CN1C[C@@H](NC(=O)c2ccc(-c3ccccc3)cc2)C[C@H]1c1nc(-c2ccc(Cl)cc2)no1	-19.7%	/	/	/	/
COc1ccc(C)cc1NC(=O)NC1CCCc2ccccc21 (configuration not stated)	-0.1%	47.5%	7.2%	-9.6%	19.9%
O=P(c1ccccc1)(c1ccccc1)C(O)c1ccccn1 (configuration not stated)	2.2%	/	79.4µM*	4.4%	-17.3%
O=[N+]([O-])c1ccc(N2CCN(c3ccc(O)cc3)CC2)cn1	?	11.2µM*	56.2µM*	2.3%	10.7%
Cc1ccc(-c2cnc(CCC(=O)N(C)CC(=O)Nc3ccccc3Br)o2)cc1	-28.1%	/	/	/	/
CC(=O)N1CCC2(CC1)CN(C(=O)c1cccc3[nH]ccc13)Cc1ccccc1O2	7.5%[6.33 µM]	/	/	/	/
C/C(=N\NC(=O)c1nnn(-c2nonc2N)c1CN1CCC(C)CC1)c1cccc(Br)c1	14.1%	-22.7%	5.7%	-9.1%	-8.6%
Cc1ccccc1C(=O)/C=C/c1cccnc1	-13.2%	/	/	/	/
O=C(O)c1c[nH]c2c(C(F)(F)F)cccc2c1=O	-8.4%	35.5µM*	3.8%	-0.1%	-2.0%
Cc1cc(-c2n[nH]c(=S)n2/N=C/c2ccc(Cl)c([N+](=O)[O-])c2)n[nH]1	39.8µM*	1.41µM*	?	-2.9%	-28.3%
O=S(=O)(c1ccc(Br)cc1)c1nc(-c2ccccc2)oc1NCCN1CCOCC1	345.2%	?	3.6%	-2.7%	-19.8%
Cc1cccc(C(=O)NNC(=S)NC(=O)c2ccc(C(C)(C)C)cc2)c1	17.8µM*	/	/	/	/
C#CCOCCOCCOCCNc1nc(N2CCN(C(=O)[C@H](Cc3ccc(O)cc3)n3cc([C@@H](N)C(C)CC)nn3)CC2)nc(N2CCN(C(=O)[C@H](Cc3cc4ccccc4[nH]3)n3cc([C@@H](N)Cc4ccc(O)cc4)nn3)CC2)n1 (some centres not stated)	/	?	56.2µM*	/	/
O=C(C1CCN(Cc2ccccc2)CC1)N1CCN(C/C=C/c2ccccc2)CC1	?	14.1µM*	-29.9%	-2.0%	-3.7%
O=C(Cn1ccc2c(Br)cccc21)Nc1nccs1	-21.8%	/	/	/	/
COCCOC1CCOC2(CCN(C(=O)c3sccc3C)CC2)C1 (configuration not stated)	25.5%	/	/	/	/
O=C(Nc1ccc([C@@H](O)[C@H]2COCC(=O)N2Cc2ccc(C(F)(F)F)cc2)cc1)C1CCCCC1	33.4%	/	/	/	/
O=C(NNc1ccc([N+](=O)[O-])cc1)c1ccco1	?	44.7µM*	?	-2.1%	7.2%
Cc1ccc(C(=O)Nc2cccc(NC(=O)c3ccc(C)cc3)n2)cc1	?	/	/	-0.5%	5.4%
COc1ccc(CS(=O)(=O)/C(Cl)=C(/Cl)C(=O)Nc2ccc(OC)nc2)cc1	/	44.7µM*	1.0%	-16.6%	39.8µM*
NNc1nc2ccccc2nc1C(F)(F)F	?	8.91µM*	-23.7%	1.0%	-28.3%
